Measurements published in PubChem BioAssay AID1159580 (chemical genetic matrix, 2015).
About 2,000 (36%) of roughly 5,500 compounds were called active. About 18% were inconclusive and are not listed. No stated cut-off is given here; in the data, active means normalized growth mostly below about 0.91 (no sharp cut-off); inconclusive means no clear call, values can overlap the other calls; inactive means mostly above about 0.92. The list shows a part of the results.

Assay: chemical genetic growth profiling, strain panel (AID 1159580);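 further: tested at 20 µM; growth read once vehicle control cultures reached saturation at 30 °C; 1 = growth at the plate median or of vehicle wells; lower values mean less growth of the strain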
Details: growth OD

Measured: normalized growth

COc1cccc(OC)c1C(=O)N[C@@H]1C(=O)N2[C@@H]1SC(C)(C)[C@@H]2C(=O)O
inactive: S. cerevisiae deletion strains, locus YJR066W, strain TOR1, active compounds read low 0.974 | S. cerevisiae deletion strains, locus YJR075W, strain HOC1, active compounds read low 0.998 | S. cerevisiae deletion strains, locus YKL009W, strain mrt4, active compounds read low 0.946 | S. cerevisiae deletion strains, locus YKL068W, active compounds read low 0.975 | S. cerevisiae deletion strains, locus YKL085W, strain MDH1 (second series), active compounds read low 0.986 | S. cerevisiae deletion strains, locus YKL085W, strain MDH1, active compounds read low 0.986 | S. cerevisiae deletion strains, locus YKL160W, strain elf1, active compounds read low 0.978 | S. cerevisiae deletion strains, locus YKR001C, strain vps1, active compounds read low 0.973 | S. cerevisiae deletion strains, locus YKR026C, strain gcn3, active compounds read low 1 | S. cerevisiae deletion strains, locus YKR091W, strain srl3, active compounds read low 1 | S. cerevisiae deletion strains, locus YLL001W, strain dnm1, active compounds read low 0.963 | S. cerevisiae deletion strains, locus YLL026W, active compounds read low 0.993 | S. cerevisiae deletion strains, locus YLL041C, strain sdh2, active compounds read low 0.994 | S. cerevisiae deletion strains, locus YLR027C, strain aat2, active compounds read low 0.995 | S. cerevisiae deletion strains, locus YLR039C, strain RIC1, active compounds read low 1 | S. cerevisiae deletion strains, locus YLR058C, strain SHM2, active compounds read low 1.01 | S. cerevisiae deletion strains, locus YLR102C, strain apc9, active compounds read low 0.985 | S. cerevisiae deletion strains, locus YLR113W, strain HOG1, active compounds read low 0.982 | S. cerevisiae deletion strains, locus YLR221C, strain rsa3, active compounds read low 1 | S. cerevisiae deletion strains, locus YLR258W, strain gsy2, active compounds read low 0.999 | S. cerevisiae deletion strains, locus YLR262C, strain YPT6 (second series), active compounds read low 1 | S. cerevisiae deletion strains, locus YLR262C, strain YPT6, active compounds read low 1.03 | S. cerevisiae deletion strains, locus YLR268W, strain sec22, active compounds read low 0.993 | S. cerevisiae deletion strains, locus YLR320W, strain mms22, active compounds read low 0.986 | S. cerevisiae deletion strains, locus YLR330W, strain CHS5, active compounds read low 0.993 | S. cerevisiae deletion strains, locus YLR342W, strain FKS1 (second series), active compounds read low 1.03 | S. cerevisiae deletion strains, locus YLR342W, strain FKS1, active compounds read low 0.988 | S. cerevisiae deletion strains, locus YLR357W, strain rsc2, active compounds read low 0.994 | S. cerevisiae deletion strains, locus YLR370C, strain arc18, active compounds read low 1.01 | S. cerevisiae deletion strains, locus YLR371W, strain rom2, active compounds read low 0.993 | S. cerevisiae deletion strains, locus YLR384C, strain iki3, active compounds read low 0.991 | S. cerevisiae deletion strains, locus YLR418C, strain cdc73, active compounds read low 0.996 | S. cerevisiae deletion strains, locus YML016C, strain PPZ1, active compounds read low 1 | S. cerevisiae deletion strains, locus YML032C, strain rad52, active compounds read low 0.991 | S. cerevisiae deletion strains, locus YML120C, strain ndi1, active compounds read low 0.992 | S. cerevisiae deletion strains, locus YML124C, strain tub3, active compounds read low 0.991 | S. cerevisiae deletion strains, locus YMR058W, strain fet3, active compounds read low 1 | S. cerevisiae deletion strains, locus YMR078C, strain ctf18, active compounds read low 0.995 | S. cerevisiae deletion strains, locus YMR125W, strain sto1, active compounds read low 1.02 | S. cerevisiae deletion strains, locus YMR129W, active compounds read low 0.992 | S. cerevisiae deletion strains, locus YMR205C, strain PFK2, active compounds read low 0.991 | S. cerevisiae deletion strains, locus YMR223W, strain ubp8, active compounds read low 1.01 | S. cerevisiae deletion strains, locus YMR231W, strain pep5, active compounds read low 0.997 | S. cerevisiae deletion strains, locus YMR263W, strain SAP30, active compounds read low 0.972 | S. cerevisiae deletion strains, locus YMR307W, strain GAS1, active compounds read low 1.25 | S. cerevisiae deletion strains, locus YNL067W, strain RPL9B, active compounds read low 0.962 | S. cerevisiae deletion strains, locus YNL071W, strain lat1, active compounds read low 1 | S. cerevisiae deletion strains, locus YNL128W, strain TEP1, active compounds read low 0.974 | S. cerevisiae deletion strains, locus YNL153C, strain GIM3, active compounds read low 1.01 | S. cerevisiae deletion strains, locus YNL183C, strain NPR1, active compounds read low 0.971 | S. cerevisiae deletion strains, locus YNL209W, strain ssb2, active compounds read low 1.01 | S. cerevisiae deletion strains, locus YNL233W, strain BNI4, active compounds read low 1.01 | S. cerevisiae deletion strains, locus YNL248C, strain rpa49, active compounds read low 1.01 | S. cerevisiae deletion strains, locus YNL250W, strain rad50, active compounds read low 0.921 | S. cerevisiae deletion strains, locus YNL271C, strain bni1, active compounds read low 0.991 | S. cerevisiae deletion strains, locus YNL298W, strain CLA4, active compounds read low 0.98 | S. cerevisiae deletion strains, locus YNL307C, strain MCK1, active compounds read low 1 | S. cerevisiae deletion strains, locus YNL322C, strain KRE1 (second series), active compounds read low 1.01 | S. cerevisiae deletion strains, locus YNL322C, strain KRE1, active compounds read low 1 | S. cerevisiae deletion strains, locus YNR049C, strain mso1, active compounds read low 0.995 | S. cerevisiae deletion strains, locus YNR052C, strain pop2, active compounds read low 0.987 | S. cerevisiae deletion strains, locus YOL006C, strain TOP1, active compounds read low 1.01 | S. cerevisiae deletion strains, locus YOL012C, strain htz1 0.716 | S. cerevisiae deletion strains, locus YOR001W, strain rrp6, active compounds read low 0.99 | S. cerevisiae deletion strains, locus YOR061W, strain CKA2, active compounds read low 1 | S. cerevisiae deletion strains, locus YOR069W, strain VPS5, active compounds read low 0.999 | S. cerevisiae deletion strains, locus YOR070C, strain gyp1, active compounds read low 1.01 | S. cerevisiae deletion strains, locus YOR080W, strain dia2, active compounds read low 0.99 | S. cerevisiae deletion strains, locus YOR083W, strain WHI5, active compounds read low 0.95 | S. cerevisiae deletion strains, locus YOR106W, strain vam3, active compounds read low 0.994 | S. cerevisiae deletion strains, locus YOR136W, strain idh2, active compounds read low 0.992 | S. cerevisiae deletion strains, locus YOR144C, strain elg1, active compounds read low 0.989 | S. cerevisiae deletion strains, locus YOR184W, strain ser1, active compounds read low 0.996 | S. cerevisiae deletion strains, locus YOR231W, strain MKK1, active compounds read low 0.988 | S. cerevisiae deletion strains, locus YOR265W, strain rbl2, active compounds read low 1 | S. cerevisiae deletion strains, locus YOR270C, strain vph1, active compounds read low 1 | S. cerevisiae deletion strains, locus YOR290C, strain snf2, active compounds read low 1 | S. cerevisiae deletion strains, locus YOR316C, strain cot1, active compounds read low 0.977 | S. cerevisiae deletion strains, locus YPL051W, strain arl3, active compounds read low 0.989 | S. cerevisiae deletion strains, locus YPL055C, strain LGE1, active compounds read low 0.968 | S. cerevisiae deletion strains, locus YPL078C, strain atp4, active compounds read low 0.97 | S. cerevisiae deletion strains, locus YPL106C, strain sse1, active compounds read low 1.03 | S. cerevisiae deletion strains, locus YPL240C, strain hsp82, active compounds read low 0.999 | S. cerevisiae deletion strains, locus YPL241C, strain CIN2, active compounds read low 1 | S. cerevisiae deletion strains, locus YPL256C, strain CLN2, active compounds read low 1.06 | S. cerevisiae deletion strains, locus YPR141C, strain kar3, active compounds read low 0.972 | S. cerevisiae deletion strains, locus YPR163C, strain tif3, active compounds read low 0.987 | S. cerevisiae deletion strains, locus YPR167C, strain met16, active compounds read low 0.979 | S. cerevisiae deletion strains, strain wtn01, active compounds read low 1.01 | S. cerevisiae strains, strain wild type, active compounds read low 1
